Compound activity deposited in PubChem by several laboratories.
Sampled rows, rich in hits. Any-hit rate of the full collection: about 2%.
Wee1 stabilizer: human Wee1 degradation inhibition, primary screen; HeLa Luc-Wee1K328M stability, luciferase luminescence; 100% = proteasome inhibitor MG132 effect; hit rate 1.2% among 220,000; reporter increase, % at 5 µM;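 active means activation above the mean of all tested compounds plus 3 SD, set per screening run, cut at about 8.8% in these data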;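 further: cells exposed to compound for 20 h before luminescence read; 0% = DMSO alone and 100% = MG132 at 30 µM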
Target sequence (P30291 whole entry K328M): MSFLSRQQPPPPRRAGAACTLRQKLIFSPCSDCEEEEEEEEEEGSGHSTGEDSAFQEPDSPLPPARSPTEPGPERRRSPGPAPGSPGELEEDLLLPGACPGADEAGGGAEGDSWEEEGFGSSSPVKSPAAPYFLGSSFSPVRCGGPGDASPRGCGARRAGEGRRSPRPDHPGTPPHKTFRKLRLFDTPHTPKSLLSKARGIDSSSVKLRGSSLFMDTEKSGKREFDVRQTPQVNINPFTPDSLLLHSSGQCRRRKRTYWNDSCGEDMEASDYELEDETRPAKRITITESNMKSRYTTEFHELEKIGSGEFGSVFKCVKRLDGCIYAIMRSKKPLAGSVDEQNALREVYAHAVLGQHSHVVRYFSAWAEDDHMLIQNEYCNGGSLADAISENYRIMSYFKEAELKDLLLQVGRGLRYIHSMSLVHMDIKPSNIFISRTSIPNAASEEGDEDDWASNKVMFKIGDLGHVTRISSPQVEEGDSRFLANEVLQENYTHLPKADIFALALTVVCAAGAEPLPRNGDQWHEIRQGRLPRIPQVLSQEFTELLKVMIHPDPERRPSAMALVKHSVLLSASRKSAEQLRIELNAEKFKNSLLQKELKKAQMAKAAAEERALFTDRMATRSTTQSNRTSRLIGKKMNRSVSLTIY
Arbovirus inh: blocks arbovirus infection; hit rate 0.37% among 200,000; arbovirus infection cell-based antiviral screen; inhibition, % at 10 µM; in the data active means inhibition above about 30%
Hsp70 activator: switches on Hsp70 transcription | activation, % at 10 µM | AID 1203 | hit rate 0.04% among 200,000 | HeLa Hsp70 promoter luciferase reporter, luminescence; scaled: vehicle 0, proteasome-inhibitor control 100%;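 active means activation above the mean across all tested compounds plus 3 SD, cutoff set per campaign, cut at about 5.5% in these data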;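 further: 100% = MG132 at 30 µM as the positive control and 0% = DMSO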
Efa HMGR inh: blocks class II HMG-CoA reductase of Enterococcus faecalis; inhibition, % at 10 µM; purified E. faecalis HMGR, NADPH absorbance 340 nm kinetic; hit rate 0.41% among 190,000; AID 1066;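 active means inhibition above a set limit, the median over all tested compounds plus 3 SD, cut at about 9.5% in these data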;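 further: enzyme runs in reverse so mevalonate oxidation gives rising NADPH absorbance; 0% = complete reaction with DMSO and 100% = background rate lacking mevalonate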
PKD1 kinase inh: PKD1 (human) kinase inhibition; inhibition, % (no concentration beside the values); hit rate 0.056% among 200,000; PKD1 kinase fluorescence polarization assay; Q15139; in the data active means inhibition above about 50%
The depositor's hits bear a star; / = not tested or not shown.

SMILES	Wee1 stabilizer	Arbovirus inh	Hsp70 activator	Efa HMGR inh	PKD1 kinase inh
CC(=O)N1N=C(c2ccc(C)o2)CC1c1ccc(Br)cc1 (configuration not stated)	5	-1	0	-7	-8
CC(C)c1ccc2[nH]c(O)c(N=NC(=O)c3cccc(S(=O)(=O)Nc4ccc(Cl)cc4)c3)c2c1	3	-11	0	0	4
CC1CCCN(C(=O)C2CCN(CC(C)c3ccccc3)CC2)C1 (configuration not stated)	0	1	0	15*	-4
CCn1c(=O)c2cc(C(=O)N3CCN(C)CC3)sc2c2ccccc21	8	7	0	-6	-10
CNc1ccccc1C(C)(C)c1cc(-c2cc(C)cc(C)c2)no1	-5	21	0	-5	3
C=CCOc1ccc2nnc(C)n2n1	-3	8	0	-2	-17
COc1ccc(-c2cc(-c3ccc(OC)c(OC)c3)n[nH]2)c(O)c1	0	32*	0	-1	-7
COc1ccc(-c2cc(C(=O)NNC3=NCCC3)c3c(C)nn(-c4ccccc4)c3n2)cc1	-1	-16	0	-6	-1
COc1cccc(/C=N/NC(=O)CN2CC(c3ccccc3)CC2=O)c1O (configuration not stated)	-1	-14	0	-2	21
Cc1sc2ncnc(SCC(=O)NC(C)C(C)C)c2c1C (configuration not stated)	-1	1	0	0	-7
Cc1cccc(N(C(=O)c2snc(C(N)=O)c2N)C(C)C(=O)NCC2CCCO2)c1 (configuration not stated)	0	10	0	1	-1
CC(C(=O)O)N1C(=O)c2ccccc2C1=O (configuration not stated)	4	3	0	12*	-3
O=C(COc1ccc2ccccc2c1)N1CCN(C(=O)c2ccco2)CC1	4	7	1	10*	0
Cc1cc(=O)[nH]c(SCc2cccc3cccnc23)n1	11*	1	0	3	-4
Cc1noc(C)c1S(=O)(=O)N1CCC(C(=O)NCCN2CCC(C)CC2)CC1	0	0	0	11*	4
Cc1cc(=O)[nH]c(NN=C2C3CC4CC(C3)CC2C4)n1	-2	/	/	/	/
Nn1c(SCC(=O)Nc2ccc3c(c2)OCO3)nnc1C1CC1	1	-3	0	0	-6
O=C(NCc1cccs1)C1CCCN1C(=O)Nc1ccc(Cl)cc1 (configuration not stated)	-1	0	0	3	0
Cc1cc(C)nc(NC(=O)/C=C/c2ccc3c(c2)OCO3)c1	8.9*	-28	0	-5	6
O=C(NCCOc1ccccc1)c1ccccc1NC(=O)C1CCCO1 (configuration not stated)	9.9*	2	0	-7	2
O=S(=O)(Nc1cccc(-c2nc3cccnc3s2)c1)c1ccc2c(c1)OCCO2	2	31*	0	-2	2
CCOC(=O)CN1C(=O)CN(c2ccc(C)c(C)c2)C1=O	-2	-5	0	1	-8
CC(=O)Nc1cc2c(cc1C(C)=O)OCCO2	9.0*	10	0	-4	-1
COCCN(C(=S)Nc1cc(C)cc(C)c1)C(C)c1ccco1 (configuration not stated)	-2	1	0	-4	-4
CCOC(=O)C1CCC(CNCc2ccccc2C)CC1 (configuration not stated)	-2	-15	0	9.8*	-7
SMILES	Wee1 stabilizer	Arbovirus inh	Hsp70 activator	Efa HMGR inh	PKD1 kinase inh
Cc1ccc(OCC(=O)N/N=C/c2cn(C)c3ccccc23)cc1	9.2*	/	/	/	/
CCOC(=O)c1nnn(-c2ccc(OC)cc2)c1N	5	5	0	15*	0
O=C(Nc1ccccc1)C12CC3CC(C1)CC(n1cnc([N+](=O)[O-])n1)(C3)C2	0	6	0	7	-4
N=C(N)N=Nc1c(O)[nH]c2ccc(Br)cc12	1	-9	0	-1	1
Cc1ccc(S(=O)(=O)N2CCCC2c2nc3ccccc3s2)cc1 (configuration not stated)	0	2	0	-1	-9
COc1ccc2cc(C(c3nnnn3C3CCCC3)N3CCCCCC3)c3nnnn3c2c1 (configuration not stated)	-1	-16	0	11*	-1
CN(CC1CCCO1)S(=O)(=O)c1ccc(C(=O)Nc2nccs2)cc1 (configuration not stated)	-2	/	/	/	/
C=CCn1c(SC(C)C#N)nc2sc(CC)cc2c1=O (configuration not stated)	11*	-5	0	-5	-3
CCOc1ccc(NS(=O)(=O)c2ccc3[nH]cc(C(=O)N(CC)CC)c(=O)c3c2)cc1	17*	8	0	-1	12
CCC(=O)N(Cc1ccco1)c1nc(-c2ccc(OC)cc2)cs1	-2	-13	0	12*	-5
O=C(NC(=S)NCC1CCCO1)c1ccccc1 (configuration not stated)	9.0*	-9	0	-3	-3
Cc1ccc(/C=C/C(=O)O)cc1S(=O)(=O)NCCCO	-2	9	0	22*	-5
COc1ccc(/C=C/C(=O)Nc2cc(S(=O)(=O)N3CCOCC3)ccc2C)cc1OC	-3	-10	0	1	-1
CCOC(=O)c1c(C)[nH]c(C)c1C(=O)CSc1ncccn1	6	9	0	-9	1
Cc1cc(=O)oc2cc(O)c(N=Nc3ccccc3)cc12	9.4*	/	/	/	/
Nc1ccc(S(=O)(=O)N2CCCC2)cc1Cl	-1	/	/	/	/
CCOc1ccc2nc(NC(=O)C3=NNC(=O)CC3)sc2c1	2	-10	0	-3	0
O=C(O)c1ccccc1Nc1cccc(C(F)(F)F)c1	0	38*	0	-2	-16
CCOC(=O)CSc1nnc(CNC(=O)c2ccc(OC)cc2)n1-c1ccc(OC)cc1	-1	14	0	-1	-8
CCOCCCNc1nc2ccccc2[nH]1	10*	3	0	-2	-5
CC1(C)CC2CC(C)(CN2C(=O)COC(=O)CNC(=O)c2ccc(Cl)c(Cl)c2)C1 (configuration not stated)	11*	7	0	-2	10
COc1ccccc1CNc1cc(C)ccc1C	9.5*	5	0	-2	-9
Cc1c(NC(=O)Nc2ccc(Cl)c(Cl)c2)sc(=S)n1C	-2	/	0	/	4
COc1ccc(C)cc1N(CC(=O)Nc1ccc2c(c1)OCCO2)S(C)(=O)=O	-1	-2	0	0	-1
O=C(Nc1nnc(COc2ccc(Cl)cc2)s1)c1ccco1	9.8*	-22	0	-5	8
SMILES	Wee1 stabilizer	Arbovirus inh	Hsp70 activator	Efa HMGR inh	PKD1 kinase inh
COc1ccc(C(OC(=O)c2ccco2)C(=O)NC(C)(C)C)cc1 (configuration not stated)	-2	5	0	0	-4
O=C(O)C12CC3CC(C1)CC(n1ncc(NCc4ccco4)c(Cl)c1=O)(C3)C2	10*	/	/	/	/
O=C(Cn1ncc(Cl)c(Cl)c1=O)NC1CCS(=O)(=O)C1 (configuration not stated)	9.5*	/	/	/	/
COc1ccccc1N1CCN(CC(=O)c2ccc3ccn(C(C)=O)c3c2)CC1	-3	5	0	-6	-5
Cc1cc(N2CCN(c3nc(-c4ccc([N+](=O)[O-])cc4)cs3)CC2)c2ccccc2n1	-2	4	0	14*	-2
COc1ccc(C2OCC3(CO2)SC(=O)NC3=O)cc1 (configuration not stated)	3	8	0	4	-18
Cc1oc(-c2ccccc2Cl)nc1CSCC(=O)N1CCCC1	-3	33*	0	-2	2
